According to PubChem BioAssay (NCI):
Values joined by “and” are separate entries in the source; they are usually repeats but may differ in a detail not shown here. Identical values can stand only once. About 83,000 compounds went through this panel and 20% of them were active in at least one assay; those are over-represented in the sample as a whole.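 For each line, cells grew in 96-well plates with the test compound present at a single concentration for 48 hours.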 Active and inactive are the calls of the source. How the source made its calls: active means growth percent below 10; inactive means the rest.

System: MCF7 breast
Assay: NCI-60 one-dose screen, 48 h (100 = growth as untreated, 0 = no growth, -100 = all killed)
Conditions: 10 µM unless noted

| Compound | growth |
| --- | --- |
| CC1=CCC2C3(C)CCC2(C(C)C)C1C3 (stereo not given) (tested in a mixture with another compound) | -76.9% [100 µM] (active) and -91.7% [100 µM] (active) |
| CC1(C)CCCC(C)(C2CCC3(C)C2C(O)CC2C4(C)CCC(O)C(C)(C)C4C(O)CC23C)O1 (stereo not given) | -19.1% [100 µM] (active) and -85.7% [100 µM] (active) |
| NC1=NN(c2ccccc2)C2(c3ccncc3C(=O)O)C1C(N)=NN2c1ccccc1 (stereo not given) | 69.3% [100 µM] (inactive) and 90.4% [100 µM] (inactive) |
| Cc1sccc1C(=S)Nc1ccc(Cl)c(/C=N/OC(C)(C)C)c1 | -73.5% [100 µM] (active) and -46.7% [100 µM] (active) |
| Oc1ccccc1-c1n[nH]c(-c2ccccc2O)n1 | -10.7% [100 µM] (active) and -76.4% [100 µM] (active) |
| Oc1ccc(/C=C/c2cc(O)cc3c2C(c2cc(O)cc(O)c2)C(c2ccc(O)c(O)c2)O3)cc1 (stereo not given) | -7.74% [100 µM] (active) and -48.3% [100 µM] (active) |
| C#CCn1c2c(c3ccccc3c1=O)C(=O)c1ccccc1-2 | 11.6% [100 µM] (inactive) and 10.4% [100 µM] (inactive) |
| CC(=O)OCC1=C(C)C[C@H]([C@@H](COC(C)=O)C2CCC3C4C[C@H]5O[C@]56CC=CC(=O)[C@]6(C)C4CC[C@@]32C)OC1=O (stereo not given in full) | -69.8% [50 µM] (active) and -84.4% [50 µM] (active) |
| CC1(C)CC2(C)OC(=N)C1(C#N)C2(C#N)C#N (stereo not given) | -56.8% [100 µM] (active) and -71.8% [100 µM] (active) |
| COC(=O)c1ccc(CCc2cc(O)c(Br)cc2O)cc1 | -61.7% [100 µM] (active) and -71.7% [100 µM] (active) |
| Nc1cc2c3c(cccc3c1)C(=O)N(c1ccc(OCCN3CCCCC3)cc1)C2=O | -95.1% [100 µM] (active) and -100% [100 µM] (active) |
| CCC/C(Cl)=N\OC(=O)Nc1ccc(F)cc1 | -78.4% [100 µM] (active) and -69.5% [100 µM] (active) |
| CC(=O)c1cc2c(s1)C(=O)c1sccc1C2=O | -67.2% [100 µM] (active) and -100% [100 µM] (active) |
| CC(=O)OC(C)c1cc2c(s1)C(=O)c1ccsc1C2=O (stereo not given) | -61.2% [100 µM] (active) and -98.9% [100 µM] (active) |
| Cc1cc(N2CCCC2)c([N+](=O)[O-])cc1[N+](=O)[O-] | 65.2% [100 µM] (inactive) and 89% [100 µM] (inactive) |
| CC#CC#C/C=C1\C=CC2(OC=CC2OC(C)=O)O1 (stereo not given) | -91.4% [100 µM] (active) and -48.8% [100 µM] (active) |
| O=C1C=C(Nc2ccc(S(=O)(=O)Nc3nccs3)cc2)c2ccccc2C1=O | -89% [100 µM] (active) and -74.5% [100 µM] (active) |
| Cc1ccc(/C=N/Nc2ccc3ccccc3n2)s1 | -79.9% [100 µM] (active) and -100% [100 µM] (active) |
| CC(=O)Nc1c(C)cc2c(nc3n2CCC3OC(C)=O)c1[N+](=O)[O-] (stereo not given) | 105% [100 µM] (inactive) and 101% [100 µM] (inactive) |
| Cc1ccnc2[nH]c(-c3ccc(F)cc3)cc(=O)c12 | 22.1% [100 µM] (inactive) and 5.04% [100 µM] (active) |

| Compound | growth |
| --- | --- |
| N#Cc1c(SCc2ccccc2)nc(-c2ccccc2)[nH]c1=S | 3.22% [100 µM] (active) and -27% [100 µM] (active) |
| N#CC1C(=O)N(c2ccccc2)NC12OC(=O)c1ccncc12 (stereo not given) | 85.8% [20 µM] (inactive) and 87.1% [20 µM] (inactive) |
| CC(O)c1cc2c(s1)C(=O)c1c(C(C)O)csc1C2=O (stereo not given) | -78.4% [100 µM] (active) and -81.9% [100 µM] (active) |
| O=c1c(-c2ccc3c(c2)OCO3)coc2c3c(ccc12)OCO3 | -45% [100 µM] (active) and -62.5% [100 µM] (active) |
| CC(C)=CCC/C(C)=C/CC/C(C)=C/CSc1ccc(Cl)cc1C(=O)O | -52.6% [100 µM] (active) and 17.2% [100 µM] (inactive) |
| CCOC(=O)c1nc2cc(C(F)(F)F)ccc2nc1Nc1ccc(F)cc1 | 34% [100 µM] (inactive) and 3.76% [100 µM] (active) |
| O=C1c2c(O)ccc(O)c2C(=O)c2c(NCCNC(=O)C(O)C(O)C(O)C(O)CO)ccc(NCCNC(=O)C(O)C(O)C(O)C(O)CO)c21 (stereo not given) | -95.5% [100 µM] (active) and -100% [100 µM] (active) |
| COc1ccc(CC2c3cc(OC)c(OC)c(OC)c3CC[N+]2(C)C)cc1Oc1ccc(CC2c3cc4c(c(OC)c3CCN2C)OCO4)cc1 (stereo not given) | 69.2% [100 µM] (inactive) and 5.51% [100 µM] (active) |
| CN(C)CCNc1ccc(NCC[N+](C)(C)Cc2ccc([N+](=O)[O-])cc2)c2c1C(=O)c1c(O)ccc(O)c1C2=O | 24.2% [100 µM] (inactive) and -30.3% [100 µM] (active) |
| N#CC12COC3(CCCCC3C1(C#N)C#N)OC2=N (stereo not given) | -25.8% [100 µM] (active) |
| Cc1ccc(/C=N/Nc2cc(C)c3ccccc3n2)s1 | -80.7% [100 µM] (active) and -40.2% [100 µM] (active) |
| O=C(O)c1cnccc1-c1cc(=O)[nH]n1-c1ccccc1 | 29.1% [100 µM] (inactive) and 3.22% [100 µM] (active) |
| C=C1C(=O)OC2/C=C(/C)C3(O)OC(C)(CC(OC(=O)C(C)C)C12)CC3OC(C)=O (stereo not given) | -83.4% [100 µM] (active) |
| CC(C)(C)O/N=C/c1cc(NC(=S)c2ccsc2)ccc1Cl | -74.5% [100 µM] (active) and -71.7% [100 µM] (active) |
| Nc1cc2c3c(cccc3c1)C(=O)N(c1ccc(OCCN3CCCC3)cc1)C2=O | -78.2% [100 µM] (active) and -100% [100 µM] (active) |
| CC1OC(OC2C(O[C@H]3CC[C@@]4(C)C(=CC[C@H]5[C@@H]6C[C@@H]7O[C@]8(CC[C@H](C)CN8)[C@@H](C)[C@@H]7[C@@]6(C)CC[C@@H]54)C3)OC(CO)C(O)C2OC2OC(CO)C(O)C(O)C2O)C(O)C(O)C1O (stereo not given in full) | 91.3% [100 µM] (inactive) and -95.2% [100 µM] (active) |
| CC(C)(C)N/N=C(\C(=O)Nc1ccc([N+](=O)[O-])cc1[N+](=O)[O-])c1nc2ccc([N+](=O)[O-])cc2[nH]c1=O | 56.5% [100 µM] (inactive) and 7.04% [100 µM] (active) |
| N#C/C(=C\c1ccccc1)C(=O)Nc1nnc(-c2ccccc2)o1 | 33.4% [100 µM] (inactive) and 3.23% [100 µM] (active) |
| COc1ccc(C2=C(N)c3ccccc3C2=O)cc1 | 79.1% [100 µM] (inactive) and 72.9% [100 µM] (inactive) |
| ClC(Cl)(Cl)C1CCOC1n1nnc2ccccc21 (stereo not given) | 68.3% [100 µM] (inactive) and 0.0175% [100 µM] (active) |
